High-throughput results from PubChem.
Shown are actives, neighbours in structure and some others; about 12% of the full set was active somewhere.
SARS PLpro yeast – qHTS of Yeast-based Assay for SARS-CoV PLP | S. cerevisiae expressing SARS-CoV PLpro, growth rescue | Potency, µM (top dose mostly 32.9 µM), inactives show at the top dose activity, positive = growth rescue, usual class: activators | 0.19% of 330,000 active | AID 485353, 2010; also: potency is read from the fitted curve at half-maximal effect; 0% is about no effect; nearly all actives have a fitted effect of over 55% in size
Shiga toxin inh – A qHTS for Small Molecule Inhibitors of Shiga Toxin | Vero cells, Shiga toxin protein synthesis inhibition reporter | inhibition, % at 38.7 µM | 9.2% of 290,000 active | AID 2315, 2010; in the data active = inhibition mostly above about 28%, no sharp cut-off; inactive = mostly below about 43%; also: 0% is about no effect
CHX counter – Cycloheximide Counterscreen for Small Molecule Inhibitors of Shiga Toxin. cell reporter, cycloheximide protein synthesis inhibition counterscreen. max response, %. 12% of 300,000 active; in the data active = max response mostly above about 13%, no sharp cut-off; inactive = mostly below about 14%; also: read at 38.3 µM for the half of the compounds with a filed dose; 0% is about no effect
NS1 function inh – qHTS Assay for Inhibitors of Influenza NS1 Protein Function; Potency, µM (series often up to 46.1 µM), inactives show at the highest dose activity, positive = more growth; 0.4% of 270,000 active; also: potency is read from the fitted curve at half-maximal effect; actives are rising curves; nearly all actives have a fitted effect of over 50% in size
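OD600 was taken as the measure of yeast growth restored by compound in an NS1-expressing S. cerevisiae strain. Cells had been washed out of glucose medium and diluted 1:100 into galactose -URA medium, pH 6.0.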
* hit, by the source's call; ? = inconclusive; nt = no result shown; + = active, no number. Unless noted, calls follow the shape of the full dose curve.

SMILES	SARS PLpro yeast	Shiga toxin inh	CHX counter	NS1 function inh
O=C(Cc1ccc(Br)cc1)Nc1nc2ccccc2[nH]1	-0.6%	22.4	13.7*	-9.9%
O=C(COc1ccc(Br)cc1)N(Cc1cccs1)C1CCS(=O)(=O)C1 (centres undefined)	1.0%	-4.9	-3.5	-0.1%
CC(C)CCNC(=O)c1onc(CSc2nc3ccccc3[nH]2)c1C(=O)NCCC(C)C	0.4%	11.8	0.6	19.6%
CCCCCCc1ccc(N2C[C@H](Cc3ccccc3)[C@@H](CC(=O)NCc3ccc(OC)cc3)C2=O)cc1	2.1%	-5.9	1.4	-0.6%
CCCN(CC(=O)Nc1ccccc1C)C(=O)CCCc1c[nH]c2ccccc12	-5.2%	nt	nt	nt
O=C(CSc1nnnn1C1CCCC1)NCCc1ccccc1	-1.0%	49.4*	23.4*	-36.5%
Cc1cccc(-n2ncc3c(N4CCCc5ccccc54)ncnc32)c1	-15.7%	39.0	31.0	1.6%
Cc1nc(N)nc(N/N=C/c2c(F)cccc2Cl)n1	0.4%	30.7	-2.4	5.4%
C/C(=N\OCc1ccc(C#N)cc1)c1ccccc1	-5.0%	70.2*	42.5*	nt
Cc1ccc(N(CC(=O)NC2CCCC2)C(=O)CCC(=O)Nc2nccs2)cc1C	2.1%	-2.5	-2.8	9.8%
CC(C)(C)C(=O)Nc1ccc(C(=O)CSc2nnc(C3CC3)n2C2CC2)cc1	0.7%	nt	nt	nt
C=CCc1c(C)nc(-c2ccccc2)nc1N/N=C/c1ccncc1	-13.1%	30.1	23.1*	nt
COc1ccc(C2CC2/C(=N/OC(=O)c2cccs2)c2ccccc2)cc1 (centres undefined)	-26.5%	44.8	28.8*	-14.7%
CC(=O)c1cc2c(cc1NC(=O)CCn1cccc1)OCO2	-8.4%	18.3	-0.8	-11.5%
O=C(COc1ncnc2ccccc12)c1ccc2c(c1)OCCO2	-4.5%	132.4*	55.3*	-48.4%
COc1cc(C2Nc3cc(Cl)c(S(N)(=O)=O)cc3S(=O)(=O)N2)ccc1OCc1ccccc1 (centres undefined)	-10.6%	128.1*	54.8*	-52.9%
CC(=O)c1ccc(NC(=O)c2ccccc2Sc2ncnc3sc(C)c(C)c23)cc1	0.4%	+	17.5*	-2.3%
Cc1ccccc1-c1nc(-c2cccnc2)no1	5.8%	82.6*	27.8*	-52.2%
O=C(NCc1ccccc1C(F)(F)F)C1CCC(=O)N(CCCc2ccccc2)C1 (centres undefined)	-0.1%	-11.4	8.2	-2.3%
COCCNC(=O)c1c[nH]c2ccc(S(=O)(=O)N(C)c3ccc(C)c(C)c3)cc2c1=O	1.4%	43.3	21.5*	-1.6%
O=C(COC(=O)c1cncc(Br)c1)NC1CCCCCC1	-0.3%	-12.4	-0.6	-2.0%
O=C(CSc1nc2ccc(Cl)cc2[nH]1)NCCc1ccc(Cl)cc1	4.2%	-12.6	37.0*	20.7%
CCC1CSC(=Nc2ccc(C)cc2)N1C(=O)CN1C(=O)NC2(CCCC2)C1=O (centres undefined)	1.0%	74.4*	33.9*	4.2%
CCOC(=O)C1=C(CSc2nc(CC)c(C)cc2C#N)OC(N)=C(C#N)C1c1ccccc1 (centres undefined)	-1.9%	-10.6	1.2	10.9%
COc1ccc(CSCC(=O)Nc2ccccc2)cc1[N+](=O)[O-]	-1.3%	-8.7	-3.0	-1.6%
SMILES	SARS PLpro yeast	Shiga toxin inh	CHX counter	NS1 function inh
O=C1NC(=O)C(=Cc2cccc(OCCOc3ccccc3)c2)C(=O)N1	-0.6%	65.3*	44.2*	-7.4%
O=C(CSc1nnc(-c2ccccn2)o1)Nc1ccccc1	-0.9%	64.9*	20.2	-5.2%
Cc1nc2ccc(NC(=O)COc3ccccc3F)cc2s1	-6.9%	72.1*	30.9*	nt
CN(CC(=O)Nc1ccc(Br)cc1)Cc1ccccc1	-6.0%	7.0	19.0*	-1.7%
CCN(CC(=O)NCc1ccc(F)cc1)C(=O)COc1ccccc1[N+](=O)[O-]	2.6%	nt	nt	nt
O=C(c1ccco1)N1CCN(c2ncnc3c2[nH]c2ccc(Cl)cc23)CC1	?	6.2	5.6	2.24µM*
N/C(=N\OC(=O)CCc1ccccc1)c1cccc(Br)c1	-21.2%	15.1	11.9	-59.9%
COCCN(C(=O)Cc1cccs1)c1nnc(-c2cccnc2)s1	-2.9%	0.7	1.7	-8.8%
O=C(COC(=O)c1ccco1)NCCNC(=O)COC(=O)c1ccco1	3.9%	-29.4	4.0	10.1%
Cn1c(-c2ccc(F)cc2)cnc1SCC(=O)Nc1ccccc1	-0.8%	6.5	14.9	-8.7%
c1ccc(CNc2ncnc3c2cnn3-c2ccccc2)cc1	-4.3%	44.5	12.9*	-6.0%
CCCCc1nnc2c(N(C)S(=O)(=O)c3ccccc3)nc3ccccc3n12	5.1%	13.0	3.7	3.1%
O=C(CCNC(=O)c1ccco1)Nc1cccc(C(F)(F)F)c1	-0.7%	-1.1	1.0	5.1%
CCCCC1C2C(=O)N(c3ccc(C)cc3)C(=O)C2ON1c1ccccc1 (centres undefined)	-1.1%	103.7*	34.7*	5.5%
CN1CCN(c2ccc(NC(=O)c3cc4ccccc4o3)cc2)CC1	-0.9%	57.4	33.4*	7.3%
CCCNC(=O)NCCC12CC3CC(CC(C3)C1)C2	-14.6%	64.9*	44.8*	nt
CCn1c(C)c(CS(=O)(=O)c2ccccc2)[nH]c1=O	1.0%	108.5	34.5*	-1.8%
O=S(=O)(c1cccc(-c2cn3cc(Cl)ccc3n2)c1)N1CCOCC1	3.4%	7.4	-1.1	-38.0%
O=C(COc1ccc(C2SCCS2)cc1)NNC(=O)C(Cl)Cl	3.9%	47.8	22.2*	16.3%
COc1ccccc1C(=O)Nc1ccc2c(c1)nc(CCNC(=O)c1ccco1)n2C	0.9%	15.5	5.7	5.8%
Cc1ccc2nc(SCC(=O)NCc3cccs3)[nH]c2c1	3.0%	5.0	10.8*	-3.3%
Oc1cc2ccccc2nc1-c1ccccc1Cl	-3.7%	11.1	-0.9	-4.7%
COC(=O)C1CCN(C(=O)COC(=O)C2CCN(S(=O)(=O)c3c(Cl)cccc3Cl)CC2)CC1	-4.7%	nt	nt	nt
COc1cccc(NC(=O)CCNS(=O)(=O)c2ccc(Br)s2)c1	1.4%	-7.6	-5.7	-10.7%
COc1ccc(NC(=O)c2ccco2)cc1N	-13.4%	65.5*	64.7*	5.9%
CN1/C(=C\C(=O)c2cccnc2)C(C)(C)c2ccccc21	-7.1%	24.0	15.2*	-11.7%
COc1ccc(-c2coc3cc(OC(C)=O)c(OC)cc3c2=O)cc1	-0.1%	nt	nt	nt
CCN(C(=O)c1ccco1)c1nnc(-c2cccnc2)s1	-3.7%	74.7*	33.7*	-21.1%
COc1ccc(N2CCN(C(=O)CSc3ccccc3)CC2)cc1	nt	32.2	16.9	-14.8%
